The record followed here is PubChem BioAssay AID1851 (National Center for Advancing Translational Sciences (NCATS), 2009).

SMILES strings stand for the structures. About 5,100 (32%) of roughly 16,000 compounds were called active. Not shown: some 25% with an inconclusive outcome. The list shows a part of the results. A number with no mark means an inactive call. Calls follow the shape of the dose curve; as a rule, active = well fitted curve in the direction sought with a large enough effect; inconclusive = small, poorly fitted or top-dose-only effect, or effect the other way; inactive = no such curve, though single readings can be large or run the other way.
% is scaled to controls: 0 for no effect and ±100 for the full control effect.

Sequence of Cytochrome P450 3A4 (Homo sapiens) (P08684 whole entry, looked up): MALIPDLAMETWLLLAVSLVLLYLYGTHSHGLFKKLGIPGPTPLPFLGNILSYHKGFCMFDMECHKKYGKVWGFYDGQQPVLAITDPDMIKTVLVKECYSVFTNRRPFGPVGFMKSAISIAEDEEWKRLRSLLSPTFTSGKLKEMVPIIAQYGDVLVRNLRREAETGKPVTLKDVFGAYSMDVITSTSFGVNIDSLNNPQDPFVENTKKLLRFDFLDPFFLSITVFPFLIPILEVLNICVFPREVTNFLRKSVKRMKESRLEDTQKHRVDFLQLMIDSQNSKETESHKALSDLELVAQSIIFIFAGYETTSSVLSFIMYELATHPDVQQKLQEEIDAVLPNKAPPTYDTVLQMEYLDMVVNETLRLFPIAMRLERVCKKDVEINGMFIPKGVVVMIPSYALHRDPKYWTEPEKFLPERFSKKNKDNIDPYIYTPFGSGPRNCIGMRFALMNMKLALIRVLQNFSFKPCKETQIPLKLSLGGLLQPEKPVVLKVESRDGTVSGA

The assay addresses Cytochrome P450 3A4 (Homo sapiens) (UniProt P08684). Kind of assay: Cytochrome panel assay with activity outcomes. The settings on record: recombinant CYP, pro-luciferin dealkylation, luminescence, p450-cyp3a4; series mostly up to 57.1 µM.
A word on the AC50: it is the concentration at which the activity in the assay is half-maximal. As to `Cc1ccc(C)c(S(=O)(=O)N2CCC(c3nc4c(nnn4Cc4ccc(F)cc4)c(=O)[nH]3)CC2)c1`, the concentration at half-maximal activity (AC50) is 6.31 µM (active). As for `NCCSSCCN`, the AC50 entry was “inactive”.

`CCCOc1ccc(/C=C/C(=O)Nc2ccc([N+](=O)[O-])cc2C)cc1`: the activity, negative = inhibition is 2.56% [at 11.4 µM]. For `CC(C)(Oc1ccc(Cl)cc1)C(=O)Nc1ccncc1`, the concentration at half-maximal activity (AC50) was 0.794 µM (active).

`CC(C)NC(=O)N1CCC2(CC1)CCN(S(C)(=O)=O)CC2`: the AC50 entry is “inactive”. For the compound `Cc1ccc(-n2nc3c(c2NC(=O)c2cccs2)CSC3)cc1`, the AC50 was 12.6 µM (active). Same read-out and setting: the result for `c1ncc(-c2ccc3c(c2)OCO3)c(NCCc2cnc[nH]2)n1` reads 0.794 µM (active); that for `COc1ccc(CNc2ccnc(-c3ccccc3Cl)n2)c(OC)c1`, 3.16 µM (active).

For the compound `Cc1cc2cccc(C)c2nc1SCC(=O)N(C)c1nc(-c2ccccc2)cs1`, the AC50 entry is “inactive”.

For `NC(=O)/C(=C\c1ccncc1)c1cccc2ccccc12`, the AC50 is 3.16 µM (active).

As for `CN1CCN(c2ncnc3ccc(-c4ccc5c(c4)OCO5)cc23)CC1`, the AC50 was 7.94 µM (active).

For `O=S(=O)(Nc1ccc(Cc2ccncc2)cc1)c1ccc(Cl)c(Cl)c1`, the concentration at half-maximal activity (AC50) is 0.398 µM (active). With `COC(=O)c1c(-c2cc(OC)c(OC)c(OC)c2)c2ccnc(OCc3ncccn3)c2c(=O)n1Cc1ccnc(C)c1`, the AC50 was 15.8 µM (active). Regarding `CCOC(=O)Cc1csc(NC(=O)c2c(-c3c(Cl)cccc3Cl)noc2C)n1`, the activity, negative = inhibition was -21.4% [at 2.29 µM]. On to `Cc1nc(S(=O)(=O)c2cccc(Cl)c2)nc2c1CCC2`, for which the activity, negative = inhibition is 18.2% [at 2.29 µM].

For the compound `CC(C)NC(=O)N1CC2(CCN(C(=O)c3cc(C(F)(F)F)cc(C(F)(F)F)c3)CC2)C1`, the AC50 result is “inactive”. The same measure, in the same setting: the result for `CCCCCCCCCCCCCCCCCC(=O)NC[C@@H](COP(=O)([O-])OCC[N+](C)(C)C)OCC` reads 31.6 µM (active). For the compound `Cc1cc(=O)c2c(O)c(O)ccc2o1`, the AC50 entry is “inactive”.

`Cc1ccc(C(=O)C(OC(=O)CNS(=O)(=O)c2ccccc2)c2ccccc2)cc1` (stereo not drawn): the AC50 is 14.1 µM (active). In the case of `Cc1ccc(C(C)C)n1C(=O)OC(C)(C)C`, the activity, negative = inhibition is -18.1% [at 11.4 µM].

Regarding `COc1ccc2[nH]cc(CCNc3ncnc4ccc(-c5ccc6c(c5)OCO6)cc34)c2c1`, the concentration at half-maximal activity (AC50) is 2 µM (active). As for `O=C(Cc1ccccc1)NC(NCCc1ccccc1)C(Cl)(Cl)Cl` (stereo not drawn), the half-maximal activity concentration (AC50) is 14.1 µM (active). `Nc1nc(Br)c2c(F)cccc2c1-c1ccc(F)cc1`: the AC50 was 22.4 µM (active). Same read-out and setting: the result for `Cc1cc(NC(=O)c2cccc(F)c2)no1` reads “inactive”; that for `Cc1ccc(NS(=O)(=O)c2ccccc2Cl)c2c1CC(C)(C)O2`, 0.708 µM (active); that for `CC(C)CC(=O)N[C@H](C(=O)N[C@H](C(=O)N[C@@H](CC(C)C)[C@H](O)CC(=O)N[C@@H](C)C(=O)N[C@@H](CC(C)C)[C@H](O)CC(=O)O)C(C)C)C(C)C`, “inactive”. For `CC1=c2c(oc3cc(O)c(Nc4c(C)cc(O)cc4O)c(C)c23)=CC(=O)C1=Nc1c(C)cc(O)cc1O`, the activity, negative = inhibition was -19.4% [at 11.4 µM].

As to `O=C(O)C(Cc1ccccc1)Cc1ccccc1`, the activity, negative = inhibition is 5.23% [at 11.4 µM]. For `NC(=O)c1ccc(-c2ncc(-c3ccccc3)o2)cc1`, the AC50 entry was “inactive”.

Regarding `O=S(=O)(Nc1nc(-c2sccc2Cl)cs1)c1cc(Cl)ccc1Cl`, the AC50 is 7.94 µM (active).

As for `COc1ccc2[nH]cc(CCNc3ccnc(-c4ccoc4)n3)c2c1`, the AC50 is 3.16 µM (active). As to `N#Cc1cccc(-c2nc(Nc3ccccc3)c3ccccc3n2)c1`, the AC50 entry was “inactive”. The same measure, in the same setting: the result for `COc1ccc(CNc2ncncc2-c2cccnc2)c(OC)c1` reads 0.501 µM (active). Turning to `O=C(CCCCC(=O)Nc1c(I)cc(I)c(C(=O)O)c1I)Nc1c(I)cc(I)c(C(=O)O)c1I`, the activity, negative = inhibition was -16% [at 25.6 µM].

As for `NCCCCCCNS(=O)(=O)c1cccc2ccccc12`, the AC50 is 6.31 µM (active). In the case of `O=[N+]([O-])c1ccc(N/N=C\c2cccn2-c2ccccc2)nc1`, the activity, negative = inhibition was 0.811% [at 2.29 µM]. Consider `O=C(c1ccc(F)cc1)C1CCN(C(=S)Nc2ccccc2)CC1`, for which the AC50 was 10 µM (active). Still for that read-out and setting: in the case of `COc1ccccc1CCn1c(=O)c(CCc2ccccc2)nc2cncnc21` it was 3.16 µM (active). Still for that read-out and setting: in the case of `CC[C@H](C)[C@@H]1O[C@]2(CC[C@@H]1C)C[C@H]1C[C@H](CC=C(C)[C@@H](O[C@@H]3C[C@H](OC)[C@H](O[C@@H]4C[C@H](OC)[C@H](O)[C@H](C)O4)[C@H](C)O3)[C@@H](C)C=CC=C3CO[C@@H]4[C@@H](O)C(C)=C[C@@H](C(=O)O1)[C@]34O)O2` it was “inactive”. In the case of `CC(C)=CCC/C(C)=C/CO/N=C1/C[C@@H](O)[C@@H](O)[C@@H]2[C@@H]3C(=O)N(Cc4ccc5c(c4)OCO5)C(=O)[C@H]3CC[C@@H]12`, the half-maximal activity concentration (AC50) was 1.58 µM (active).

For the compound `CCCC[C@@H]1C[C@H]1C(NC(=O)c1cccnc1)c1ccc(Cl)cc1` (stereo partly drawn), the concentration at half-maximal activity (AC50) was 0.0794 µM (active).

In the case of `CS(=O)(=O)Nc1cccc(-c2nc(Nc3ccc(F)cc3)c3ccccc3n2)c1`, the AC50 is 6.31 µM (active). For the compound `NC1(C(=O)O)C[C@@H](C(=O)O)[C@H](C(=O)O)C1`, the AC50 entry is “inactive”. In the case of `Cc1ccccc1CSc1nnc(-c2cccs2)n1Cc1ccco1`, the half-maximal activity concentration (AC50) is 4.47 µM (active). On the same count and under the same terms, the result for `CO[C@]1(NC(=O)Cc2cccs2)C(=O)N2C(C(=O)O)=C(COC(N)=O)CS[C@H]21` reads “inactive”; that for `CN(C)/N=N\c1nc[nH]c1C(N)=O`, “inactive”; that for `COc1ccc(CCCC(=O)NC2CCCCC2)cc1`, 20 µM (active).

Regarding `CS(=O)(=O)Nc1cccc(-c2cncnc2NCc2cccnc2)c1`, the AC50 was 1 µM (active). On to `CCC(=O)Nc1ccc(/C(C)=N\NS(=O)(=O)c2ccc(C)cc2)cc1`, for which the activity, negative = inhibition is -25.1% [at 2.29 µM]. With `O=C(Nc1cccc2cccnc12)[C@@H]1[C@@H](C(=O)O)[C@H]2CC[C@@H]1O2`, the activity, negative = inhibition is -18.7% [at 11.4 µM].

Turning to `CC(=O)OC[C@@H]1O[C@@H](O/N=C2/C[C@@H](O)[C@@H](O)[C@@H]3[C@@H]4C(=O)N(C[C@@H]5CCCO5)C(=O)[C@H]4CC[C@@H]23)[C@H](OC(C)=O)[C@H](OC(C)=O)[C@@H]1OC(C)=O`, the activity, negative = inhibition is -14.3% [at 11.4 µM]. For `N[C@H](Cn1ccc(=O)n(Cc2ccccc2C(=O)O)c1=O)C(=O)O`, the AC50 result was “inactive”.

On to `O=C(Nc1cccc(F)c1)N1CC[C@@]2(CCCN(S(=O)(=O)c3ccccc3)C2)C1`, for which the concentration at half-maximal activity (AC50) is 25.1 µM (active). For `Cn1c(=O)c2[nH]c(-c3ccccc3)nc2n(C)c1=O`, the AC50 entry is “inactive”. As to `C=CC[C@@H]1C=C[C@@H](O/N=C\[C@@H](OC)[C@H](C)/C=C\CC(=O)OC)[C@@H](CO)O1`, the AC50 is 3.16 µM (active). On to `C/C(N)=C(/C#N)C(=O)CSc1nnc(COc2cc(C)ccc2C)o1`, for which the AC50 is 3.55 µM (active).

As for `O=C(N1CCOCC1)N1CCN(c2ccccc2)CC1`, the activity, negative = inhibition is -14.3% [at 11.4 µM]. On to `COCc1c(C(=O)OCC(=O)N2c3ccccc3NC(=O)C2(C)C)oc2ccccc12`, for which the AC50 entry was “inactive”.
